Records with an inconclusive call do not appear. The source made the active and inactive calls. Unless noted, calls follow the shape of the dose curve; as a rule, active = well fitted curve in the direction sought with a large enough effect; inconclusive = small, poorly fitted or top-dose-only effect, or another doubt; inactive = no such curve, though single readings can be large; an effect the other way counts as inactive or inconclusive.

The record followed here is PubChem BioAssay (NCATS).

The nature of assay [1]: Cytometry Cell-Based qHTS for Inhibitors of the mTORC1 Signaling Pathway in MEF cells (AID 2668).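 Also: Tsc2-/- p53-/- mouse embryonic fibroblasts stably re-expressing wild-type Tsc2; percent cells positive for phospho-rpS6 Ser235/236 relative to propidium iodide stain; series mostly up to about 38 µM.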 Summed up:
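Tsc2-/-, p53-/- MEFs re-expressing WT Tsc2; cpd 24 hrs, 37 degree Celsius; PFA fix, Alexa-488 p-rpS6 (Ser235/236) Ab 2 hrs RT, PI counterstain; Acumen 488nm scan; p-S6/PI ratio → % positive cells; PI count = viability.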
In general terms: In qHTS, concentration-response curves come from the screen itself.

A short description of assay [2]: Validation screen for inhibitors of Lassa infection (AID 463096; calls by dose curve).
Assay [3] can be described thus: Validation screen for small molecules that induce DNA re-replication in MCF 10A normal breast cells (AID 463097). Also: nearly all actives have a fitted effect of over 60% in size. Summed up: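 Image-based qHTS: normal breast cells are incubated with compound for 48 hr, stained with Hoechst, and scanned for total nuclear fluorescence. Compounds raising the fraction of nuclei with elevated DNA content count as re-replication inducers.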

Assay [4] has as its target Ubiquitin carboxyl-terminal hydrolase 2 (Homo sapiens) (UniProt O75604). Kind of assay: qHTS Validation Assay for Inhibitors of Ubiquitin-specific Protease USP2a Using CHOP2 as the Reporter (AID 463106). In short, it runs like this: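 Readout was coupled fluorescence (Ex 485/Em 531 nm), read 60 min after adding 25 nM final Ub-CHOP2 and 25 nM reporter substrate. Beforehand, 10 nM final USP2 core had 30 min at RT with compound in pH 8.0 buffer. Curves were fitted after normalization to NEM and flagged for artifacts using time-zero reads.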

Assay [5] addresses DNA polymerase III PolC-type (Bacillus subtilis (strain 168)) (UniProt P13267). Kind of assay: qHTS Validation Assay for the Inhibitors of DNA Replication in Gram-Positive Bacteria (AID 485295).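 Also: reconstituted holoenzyme with PolC plus beta clamp SSB and primase; PicoGreen fluorescence of double-stranded DNA made on primed circular M13 template; series mostly up to about 57 µM.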 In short, it runs like this:
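First, compound is mixed with the reconstituted replication complex and held at room temperature. Next, circular single-stranded M13Gori with nucleotides starts synthesis. Finally, PicoGreen in EDTA halts the reaction and stains double-stranded product for fluorescence reading.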

Assay [6] has as its target Tumor susceptibility gene 101 protein (Homo sapiens) (UniProt Q99816). Kind of assay: qHTS Validation Assay for Iinhibitors of HIV-1 Budding by Blocking the Interaction of PTAP/TSG101 (AID 485342; calls by dose curve). Summed up: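 Binding of a FITC-tagged PTAP-motif peptide (50 nM) to the Tsg101 binding domain (10 uM) is monitored by fluorescence polarization. Compounds are pin-delivered before peptide addition, and incubation runs 20 min at room temperature.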

Assay [7] in a line: qHTS Validation Assay to Find Inhibitors of Chronic Active B-Cell Receptor Signaling (AID 485345; active = well fitted curve in the direction sought with a large enough effect in the main read-out, with a control signal flat, not every such curve was filed as active). Summed up: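 Read-out: ratio of filter-corrected green (IkappaBalpha fusion) to red (native) luciferase signal in doxycycline-induced TMD8 cells after 4 h at 37C. Titration spanned 46 uM–3 nM; Data were normalised to basal cells and 10 uM MG-132 wells.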
In assay [8] the target is Beta-2 adrenergic receptor (Homo sapiens) (UniProt P07550). Kind of assay: qHTS validation assay of beta-arrestin-biased ligands of beta2-adrenergic receptor (AID 485366). In short, it runs like this:
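Compound series up to 46 microM applied to beta2-AR/beta-arrestin Tango cells, 18 hr, 37 degrees C, 5% CO2. Read-out: tTA-driven luciferase luminescence, converted to %Activity; concentration-response curves assigned curve classes.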

For assay [9], the target named is ATP-dependent 6-phosphofructokinase (Trypanosoma brucei brucei) (UniProt O15648). Kind of assay: qHTS Validation Assay to Find Inhibitors of T. brucei phosphofructokinase (AID 485368). Summed up:
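qHTS format, up to 57 uM. PFK 1.25 nM; F6P 0.5 mM; ATP 0.1 mM; 5 mM MgCl2, 0.01% Tween20, 0.1% BSA; 0.1 M TEA pH 8.0; 45 min RT; ADP-Glo readout; no-enzyme control = full inhibition.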

The nature of assay [10]: Quantitative high throughput screen for delayed death inhibitors of the malarial parasite plastid, 48 hour incubation (AID 488752). Also: nearly all actives have a fitted effect of over 65% in size. Summed up:
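Cultures: infected erythrocytes at final 2% hematocrit and 0.1% parasitemia in Albumax-supplemented RPMI. Parasites express integrated firefly luciferase. Incubation with compound lasts 48 h before luminescent detection of remaining reporter activity.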

The target of assay [11] is Thioredoxin reductase 1, cytoplasmic (Rattus norvegicus) (UniProt O89049). Kind of assay: qHTS Assay for Substrates of Mammalian Selenoprotein Thioredoxin Reductase 1 (TrxR1) (AID 488772).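 Also: series mostly up to about 57 µM; a drop in NADPH fluorescence below the no-compound background marks a TrxR1 substrate.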 Summed up:
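In this dual-purpose format, potential substrates are identified from the first fluorescence read after selenite addition, not from the 8-minute delta. Rat enzyme is preincubated with NADPH and then with compound at ~22 deg C.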

Assay [12] shares this target. Kind of assay: qHTS Assay for Inhibitors of Mammalian Selenoprotein Thioredoxin Reductase 1 (TrxR1) (AID 488773).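 Also: drop in NADPH fluorescence over an 8 min run after selenite addition; series mostly up to about 57 µM; nearly all actives have a fitted effect of over 40% in size.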 As to conditions: Potency: inhibition. Summed up:
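Inhibition is scored from the loss of NADPH fluorescence between first and last reads of an 8-min kinetic run. Selenite (400 uM) was the substrate, added after 15 min compound preincubation at room temperature.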

Assay [13] concerns the target Flap endonuclease 1 (Homo sapiens) (UniProt P39748). Kind of assay: qHTS Validation Assay for the Inhibitors of Human Flap endonuclease 1 (FEN1) (AID 488816). In short, it runs like this: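 qHTS format: compounds and 10 nM FEN1 incubated 15 min at room temperature before adding 50 nM substrate. Cleavage followed by reads at 0 and 15 min; normalized data fitted to a four-parameter Hill curve.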

Assay [14] concerns the target M-phase phosphoprotein 8 (Homo sapiens) (UniProt Q99549). Kind of assay: qHTS Validation Assay for Inhibitors for MPP8 Chromodomain Interactions with Methylated Histone Tails (AID 488949).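 Also: 50 nM MPP8 with 50 nM peptide preformed then compounds added for 30 min; AlphaScreen signal from MPP8 chromodomain bound to biotinylated H3K9me3 peptide; top concentration of the series differs between compounds; nearly all actives have a fitted effect of over 55% in size.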 In short, it runs like this: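 50 nM MPP8 + 50 nM b-H3K9me3 peptide, PBS pH 7.4/0.01% Tween-20, 30 min RT; + cpd 30 min RT; + AlphaScreen donor/Ni-chelate acceptor beads 10 ug/mL final, 30 min dark; luminescence read.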

The target in assay [15] is Chromobox protein homolog 1 (Homo sapiens) (UniProt P83916). Kind of assay: qHTS Validation Assay for Inhibitors of HP1-beta Chromodomain Interactions with Methylated Histone Tails (AID 488953).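 Also: loss of AlphaScreen luminescence from HP1-beta binding biotinylated H3K9me3 peptide; series mostly up to about 110 µM; nearly all actives have a fitted effect of over 50% in size.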 In short, it runs like this:
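Compounds pinned into a preassembled complex of HP1-beta and trimethyl-K9 histone H3(1-18) biotin peptide (50 nM each; PBS pH 7.4, 0.01% Tween-20). After 30 min, bead-based AlphaScreen detection followed.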

For assay [16], the target named is Methanococcus maripaludis chaperonin (MmCpn) (UniProt Q6LX38). Kind of assay: High-Throughput Screening for Modulators of Cytosolic Chaperonin Activity: MmCpn Primary Screen (AID 488978).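 Also: 50 nM MmCpn enzyme hydrolysing 30 µM ATP at 37 °C.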 In short, it runs like this:
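Steps: chaperonin 50 nM final; add compound, 5 min RT; start with ATP, 30 uM final; hold 10 min at 37C; add ADP Transcreener HTRF reagent, 5 min; read ex 320, em 590 and 665 nm.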

For assay [17], the target named is Transient receptor potential cation channel subfamily V member 1 (Homo sapiens) (UniProt Q8NER1). Kind of assay: HTS Assay for Compounds that Act as Enhancers of the Vanilloid Receptor 1 (AID 488979). Summed up:
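Calcium influx kinetics via Fluo-8 (480/520 nm) in TRPV1-expressing cells, 2000/well cultured overnight at 35.5C. Compound-alone read 3 min (agonist phase), followed by EC20 capsaicin challenge for 2 min (enhancer phase).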

For assay [18], the target named is D(1A) dopamine receptor (Homo sapiens) (UniProt P21728). Kind of assay: HTS Assay for Allosteric Agonists of the Human D1 Dopamine Receptor: Primary Screen for Agonists (AID 488981). In short, it runs like this:
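Calcium flux in an inducible, force-coupled HEK293 Trex D1 line (overnight at 30 C): agonist mode is the 180 s kinetic read after compound; potentiator mode is the following 180 s read after dopamine at EC20.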

Assay [19] can be described thus: Quantitative high throughput screen for delayed death inhibitors of the malarial parasite plastid, 96 hour incubation (AID 488745). Also: nearly all actives have a fitted effect of over 70% in size. Also: potency is read from the fitted curve at half-maximal effect. Summed up: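 Two-generation (96 h) exposure of luciferase-reporter P. falciparum in erythrocytes, 2% hematocrit, 0.1% parasitemia final, 37 C, 5% CO2, RPMI 1640 with 0.5% Albumax. Growth inhibition scored by reduced luminescence.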

The target of assay [20] is Thyrotropin receptor (Homo sapiens) (UniProt P16473). Kind of assay: qHTS Assay for Antagonists of the Thyroid Stimulating Hormone Receptor (AID 488980). Also: series mostly up to about 58 µM. In short, it runs like this:
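Readout is cAMP by HTRF competition between cellular cAMP and cAMP-d2 for a cryptate-labelled antibody. Antagonism was assessed in TSHR-transfected HEK293 cells stimulated with 4 nM TSH (EC80, final) in the presence of RO 20-1724.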

M-phase phosphoprotein 8 (Homo sapiens), sequence (Q99549 whole entry, looked up): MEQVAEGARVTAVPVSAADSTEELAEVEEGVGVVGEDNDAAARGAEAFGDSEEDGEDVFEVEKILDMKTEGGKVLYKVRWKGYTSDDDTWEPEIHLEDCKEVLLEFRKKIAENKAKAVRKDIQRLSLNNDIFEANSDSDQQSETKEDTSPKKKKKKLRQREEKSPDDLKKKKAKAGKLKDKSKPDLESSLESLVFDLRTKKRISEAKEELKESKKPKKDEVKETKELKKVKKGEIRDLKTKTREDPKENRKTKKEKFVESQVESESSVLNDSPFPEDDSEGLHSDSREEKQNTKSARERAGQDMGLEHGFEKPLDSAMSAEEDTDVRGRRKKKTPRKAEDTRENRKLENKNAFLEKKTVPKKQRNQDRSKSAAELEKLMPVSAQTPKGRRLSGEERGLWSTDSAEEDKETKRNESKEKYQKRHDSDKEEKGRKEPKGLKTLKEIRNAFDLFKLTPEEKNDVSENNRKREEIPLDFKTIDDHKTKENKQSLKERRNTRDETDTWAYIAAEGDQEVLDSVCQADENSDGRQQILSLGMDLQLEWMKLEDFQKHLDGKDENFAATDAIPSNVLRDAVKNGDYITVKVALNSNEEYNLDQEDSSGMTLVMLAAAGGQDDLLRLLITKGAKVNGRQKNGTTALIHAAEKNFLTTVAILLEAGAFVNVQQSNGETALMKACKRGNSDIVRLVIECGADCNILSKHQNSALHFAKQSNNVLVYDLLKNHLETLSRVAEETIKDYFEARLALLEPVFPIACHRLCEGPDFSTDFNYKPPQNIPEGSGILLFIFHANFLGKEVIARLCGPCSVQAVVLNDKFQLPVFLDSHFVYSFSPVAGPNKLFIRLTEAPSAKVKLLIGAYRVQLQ
D(1A) dopamine receptor (Homo sapiens), sequence (P21728 whole entry, looked up): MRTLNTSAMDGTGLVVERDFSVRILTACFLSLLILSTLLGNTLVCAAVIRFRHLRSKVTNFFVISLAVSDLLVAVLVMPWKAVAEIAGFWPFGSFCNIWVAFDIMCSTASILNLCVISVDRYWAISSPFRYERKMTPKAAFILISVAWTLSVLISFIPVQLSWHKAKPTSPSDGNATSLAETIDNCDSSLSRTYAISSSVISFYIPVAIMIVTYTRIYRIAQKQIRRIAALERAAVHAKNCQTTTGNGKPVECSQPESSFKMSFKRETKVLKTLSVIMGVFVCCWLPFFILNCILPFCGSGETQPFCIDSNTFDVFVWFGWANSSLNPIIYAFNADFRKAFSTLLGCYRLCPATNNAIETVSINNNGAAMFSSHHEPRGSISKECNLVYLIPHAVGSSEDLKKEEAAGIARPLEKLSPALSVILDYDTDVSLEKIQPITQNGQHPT
Tumor susceptibility gene 101 protein (Homo sapiens), sequence (Q99816 whole entry, looked up, the tested form may be a part): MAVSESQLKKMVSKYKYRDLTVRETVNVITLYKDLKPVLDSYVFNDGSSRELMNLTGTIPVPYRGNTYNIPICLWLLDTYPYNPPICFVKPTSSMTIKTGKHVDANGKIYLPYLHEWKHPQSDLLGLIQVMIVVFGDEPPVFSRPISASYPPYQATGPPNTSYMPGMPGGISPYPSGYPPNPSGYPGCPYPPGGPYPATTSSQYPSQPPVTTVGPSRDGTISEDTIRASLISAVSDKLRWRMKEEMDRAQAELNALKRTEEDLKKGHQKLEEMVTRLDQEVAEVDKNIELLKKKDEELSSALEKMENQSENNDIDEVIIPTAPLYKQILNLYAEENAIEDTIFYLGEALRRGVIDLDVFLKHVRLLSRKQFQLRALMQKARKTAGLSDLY
Transient receptor potential cation channel subfamily V member 1 (Homo sapiens), sequence (Q8NER1 whole entry, looked up): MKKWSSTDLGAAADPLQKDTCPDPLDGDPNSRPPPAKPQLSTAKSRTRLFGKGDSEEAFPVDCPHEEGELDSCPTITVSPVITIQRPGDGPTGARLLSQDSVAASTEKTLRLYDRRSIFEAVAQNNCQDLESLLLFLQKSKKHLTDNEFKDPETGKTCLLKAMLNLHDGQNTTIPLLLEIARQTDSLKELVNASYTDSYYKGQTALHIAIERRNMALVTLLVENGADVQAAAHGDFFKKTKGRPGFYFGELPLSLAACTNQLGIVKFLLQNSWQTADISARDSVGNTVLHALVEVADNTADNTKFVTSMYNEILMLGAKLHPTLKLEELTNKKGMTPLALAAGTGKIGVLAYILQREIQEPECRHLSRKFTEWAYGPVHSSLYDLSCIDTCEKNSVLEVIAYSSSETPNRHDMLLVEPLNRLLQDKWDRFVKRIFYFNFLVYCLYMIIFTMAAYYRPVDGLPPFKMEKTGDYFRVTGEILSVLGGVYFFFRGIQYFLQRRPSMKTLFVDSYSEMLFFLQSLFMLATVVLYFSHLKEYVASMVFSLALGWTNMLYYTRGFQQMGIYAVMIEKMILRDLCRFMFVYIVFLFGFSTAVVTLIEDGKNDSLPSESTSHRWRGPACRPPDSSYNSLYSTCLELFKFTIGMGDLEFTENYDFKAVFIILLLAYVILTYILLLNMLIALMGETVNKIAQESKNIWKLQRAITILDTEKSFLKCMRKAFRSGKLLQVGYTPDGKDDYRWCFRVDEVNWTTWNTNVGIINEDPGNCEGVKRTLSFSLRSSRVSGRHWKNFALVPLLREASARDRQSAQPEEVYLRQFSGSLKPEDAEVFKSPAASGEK
Thioredoxin reductase 1, cytoplasmic (Rattus norvegicus), sequence (O89049 whole entry, looked up): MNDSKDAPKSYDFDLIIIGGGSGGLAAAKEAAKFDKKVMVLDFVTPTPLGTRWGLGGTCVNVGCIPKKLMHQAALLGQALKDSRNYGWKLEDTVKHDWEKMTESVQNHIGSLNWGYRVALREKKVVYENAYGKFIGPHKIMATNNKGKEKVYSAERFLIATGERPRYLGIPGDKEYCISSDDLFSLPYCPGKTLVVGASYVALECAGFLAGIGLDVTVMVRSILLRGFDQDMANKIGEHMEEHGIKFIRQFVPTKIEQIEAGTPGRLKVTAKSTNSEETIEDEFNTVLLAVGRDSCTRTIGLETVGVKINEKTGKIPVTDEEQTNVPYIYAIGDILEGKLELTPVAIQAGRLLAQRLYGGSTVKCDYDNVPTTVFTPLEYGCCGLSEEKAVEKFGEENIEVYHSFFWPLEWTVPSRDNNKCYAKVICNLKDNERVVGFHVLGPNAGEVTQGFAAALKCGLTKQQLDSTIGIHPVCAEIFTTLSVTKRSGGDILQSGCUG
Beta-2 adrenergic receptor (Homo sapiens), sequence (P07550 whole entry, looked up): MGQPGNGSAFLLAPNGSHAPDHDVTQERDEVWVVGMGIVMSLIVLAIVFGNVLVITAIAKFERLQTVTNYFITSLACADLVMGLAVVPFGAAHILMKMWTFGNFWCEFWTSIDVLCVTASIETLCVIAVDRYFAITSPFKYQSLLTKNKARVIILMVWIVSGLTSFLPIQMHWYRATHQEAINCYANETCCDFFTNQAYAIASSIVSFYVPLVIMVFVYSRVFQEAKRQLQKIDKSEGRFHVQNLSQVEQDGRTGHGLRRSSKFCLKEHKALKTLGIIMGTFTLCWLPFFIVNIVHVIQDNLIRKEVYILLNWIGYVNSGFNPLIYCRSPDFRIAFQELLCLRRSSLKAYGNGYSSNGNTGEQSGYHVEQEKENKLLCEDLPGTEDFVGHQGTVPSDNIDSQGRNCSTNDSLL
Chromobox protein homolog 1 (Homo sapiens), sequence (P83916 whole entry, looked up): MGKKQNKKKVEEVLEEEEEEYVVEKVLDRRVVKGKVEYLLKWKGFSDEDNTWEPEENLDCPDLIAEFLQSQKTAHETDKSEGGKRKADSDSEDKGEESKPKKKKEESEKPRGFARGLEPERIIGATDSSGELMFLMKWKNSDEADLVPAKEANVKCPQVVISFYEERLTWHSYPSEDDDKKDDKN
Thyrotropin receptor (Homo sapiens), sequence (P16473 whole entry, looked up): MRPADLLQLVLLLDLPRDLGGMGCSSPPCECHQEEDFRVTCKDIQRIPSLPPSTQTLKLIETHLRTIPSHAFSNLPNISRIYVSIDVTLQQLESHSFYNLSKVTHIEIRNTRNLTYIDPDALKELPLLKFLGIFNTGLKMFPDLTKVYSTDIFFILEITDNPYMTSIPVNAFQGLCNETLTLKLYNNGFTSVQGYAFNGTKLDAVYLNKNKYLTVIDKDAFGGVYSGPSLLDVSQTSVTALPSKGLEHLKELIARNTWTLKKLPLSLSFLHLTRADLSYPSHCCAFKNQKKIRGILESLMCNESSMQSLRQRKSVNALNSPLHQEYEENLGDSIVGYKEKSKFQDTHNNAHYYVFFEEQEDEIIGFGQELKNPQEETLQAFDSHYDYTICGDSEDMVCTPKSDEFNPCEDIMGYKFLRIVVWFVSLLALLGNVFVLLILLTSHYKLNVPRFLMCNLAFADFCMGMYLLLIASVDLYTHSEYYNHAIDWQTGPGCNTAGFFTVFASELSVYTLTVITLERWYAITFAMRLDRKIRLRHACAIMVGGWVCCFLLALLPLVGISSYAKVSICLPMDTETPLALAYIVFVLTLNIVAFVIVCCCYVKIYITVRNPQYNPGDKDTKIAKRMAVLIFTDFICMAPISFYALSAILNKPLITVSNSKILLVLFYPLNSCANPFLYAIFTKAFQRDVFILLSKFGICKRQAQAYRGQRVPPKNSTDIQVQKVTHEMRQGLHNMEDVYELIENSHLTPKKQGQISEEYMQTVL
Methanococcus maripaludis chaperonin (MmCpn), sequence (Q6LX38 1-543): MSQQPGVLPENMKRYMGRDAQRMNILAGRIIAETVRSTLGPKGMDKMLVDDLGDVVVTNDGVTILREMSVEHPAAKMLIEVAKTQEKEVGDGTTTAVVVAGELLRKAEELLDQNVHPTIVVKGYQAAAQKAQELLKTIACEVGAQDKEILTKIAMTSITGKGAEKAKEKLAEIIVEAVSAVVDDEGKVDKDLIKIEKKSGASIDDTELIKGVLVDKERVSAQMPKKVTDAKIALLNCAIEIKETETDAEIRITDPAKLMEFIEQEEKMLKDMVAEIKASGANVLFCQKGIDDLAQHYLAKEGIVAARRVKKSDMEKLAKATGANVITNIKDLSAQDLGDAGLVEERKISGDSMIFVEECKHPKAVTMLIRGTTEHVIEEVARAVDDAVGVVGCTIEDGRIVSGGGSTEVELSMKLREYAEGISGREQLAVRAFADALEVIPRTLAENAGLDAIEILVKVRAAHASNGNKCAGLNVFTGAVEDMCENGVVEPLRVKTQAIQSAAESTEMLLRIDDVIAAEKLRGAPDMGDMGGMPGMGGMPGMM

As for `c1ccc2cc(CC3=NCCN3)ccc2c1`, the Potency result in assay [1], in assay [2], in assay [3], in assay [4], in [5] and in assay [7] was “inactive” throughout. Besides, the Potency result in assay [9], in [10], in [12], in assay [13], in assay [14] and in [15] was “inactive” in each case. Besides, the Potency entry in assay [18] is “inactive”. Besides, the result in assay [6], in [8], in [11], in assay [16] and in [17] was inactive.
`C=CCN1CCC23c4c5ccc(O)c4O[C@H]2C(=O)CC[C@@]3(O)C1C5` (stereo partly specified): the Potency result in assay [1], in assay [2], in [3], in [4], in assay [5] and in assay [7] was “inactive” in each case. In addition, the Potency entry in assay [9], in assay [19], in assay [10], in assay [12], in [13] and in [14] was “inactive” throughout. Also, in assay [15], the Potency result was “inactive”. For the same compound, the outcome in assay [6], in [8], in assay [11], in [16], in [17] and in assay [20] was inactive.
On to `CC(Cc1ccc(OCC(=O)O)cc1)NCC(O)c1cccc(Cl)c1` (stereo unspecified), for which the Potency entry in assay [1], in assay [2], in [3], in [4], in assay [5] and in [7] was “inactive” in each case. Besides, the Potency result in assay [9], in [19], in assay [10], in [12], in assay [13] and in [14] was “inactive” each time. For the same compound, the Potency entry in assay [15] is “inactive”. The compound was called inactive in assay [6], in [8], in assay [16], in assay [17] and in [20].
On to `COc1ccc(CNC(=O)/C=C/c2ccc3[nH]cc(CCN(C)C)c3c2)cc1`, for which the Potency entry in assay [1], in [2], in assay [3], in assay [4], in assay [5] and in [7] was “inactive” throughout. For the same compound, the Potency result in [9], in [12], in [13], in assay [14], in assay [15] and in assay [18] was “inactive” each time. In addition, the compound was called inactive in assay [6], in [8], in [11], in [16], in assay [17] and in assay [20]. Also, the Potency in assay [19] is 11.7 µM (active).
As for `NCCc1c[nH]c2ccc(C(N)=O)cc12`, the Potency result in assay [1], in assay [2], in [3], in [4], in assay [5] and in assay [7] was “inactive” in each case. Also, the Potency result in [9], in assay [19], in assay [10], in assay [12], in assay [13] and in assay [14] was “inactive” in each case. Moreover, the Potency result in assay [15] and in [18] was “inactive” throughout. For the same compound, the outcome in assay [6], in assay [8], in assay [11], in assay [16], in [17] and in assay [20] was inactive.
With `CC(C)(C)c1o[nH]c(=O)c1CC(N)C(=O)O` (stereo unspecified), the Potency result in assay [1], in assay [2], in [3], in assay [4], in [5] and in [7] was “inactive” throughout. The Potency entry in [9], in [19], in assay [10], in assay [12], in [14] and in assay [15] was “inactive” each time. Also, the Potency entry in [18] was “inactive”. Further, the compound was classed as inactive in assay [6], in [8], in assay [11], in [16], in assay [17] and in [20].
As to `CC(=O)NBr`, the Potency result in assay [1], in [2], in assay [3], in assay [4], in assay [5] and in [7] was “inactive” each time. Further, the Potency result in [9], in assay [19], in [10], in [12], in assay [13] and in assay [14] was “inactive” in each case. The Potency entry in assay [15] and in assay [18] was “inactive” in each case. Further, the result in assay [6], in [8], in [11], in [16], in assay [17] and in assay [20] was inactive.
In the case of `Cc1o[nH]c(=O)c1CC(N)C(=O)O` (stereo unspecified), the Potency result in [1], in [2], in assay [3], in [4], in assay [5] and in [7] was “inactive” throughout. In addition, the Potency result in assay [9], in [19], in [10], in assay [12], in assay [13] and in [14] was “inactive” in each case. Besides, in [18], the Potency entry is “inactive”. For the same compound, the compound was called inactive in [6], in [8], in assay [11], in assay [16] and in assay [17].
